# Data reported in the supplement of paper PMC7380943.
# Columns and labels:
# [1] = system: CLZ3 (HCA2 human fibroblast dual HR-NHEJ reporter); assay: NHEJ repair efficiency (GFP+ cells) relative to control (log10 fold); higher = more non-homologous end joining; conditions: 5 µM; doxycycline 0.5 ug/mL
# [2] = system: CLZ3 (HCA2 human fibroblast dual HR-NHEJ reporter); assay: HR repair efficiency (tdTomato+ cells) relative to control (log10 fold); higher = more homologous recombination; conditions: 5 µM; doxycycline 0.5 ug/mL
# 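Throughout, for HR repair efficiency (tdTomato+ cells) relative to control: compound given one day before doxycycline, which switches on I-SceI endonuclease expression to create double-strand breaks within the integrated reporter.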
# 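Throughout, for NHEJ repair efficiency (GFP+ cells) relative to control: compound given one day ahead of doxycycline, which switches on I-SceI endonuclease to cut the chromosomally integrated reporter and create DSBs.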
SMILES,NHEJ repair efficiency (log10) [1],HR repair efficiency (log10) [2]
C=C1CCC[C@]2(C)C=C3OC(=O)C(C)=C3C[C@@H]12 [Atractylenolide I],0.0524,0.0435
O=C(O[C@@H]1Cc2c(O)cc(O)cc2O[C@H]1c1cc(O)c(O)c(O)c1)c1cc(O)c(O)c(O)c1 [(-)Gallocatechin gallate],-0.12,0.0198
C[C@H]1O[C@@H](O[C@H]2CC[C@@]3(C)[C@@H](CC[C@]4(C)[C@@H]3C=C[C@]35OC[C@@]6(CCC(C)(C)C[C@H]63)[C@@H](O)C[C@]54C)[C@]2(C)CO)[C@H](O)[C@@H](O[C@@H]2O[C@H](CO)[C@@H](O)[C@H](O)[C@H]2O)[C@H]1O [Saikosaponin a],-0.305,-0.315
O=C(O)c1cc(O)c2c(c1)C(=O)c1cccc(O)c1C2=O [Rhein],0.0809,-0.07
COc1ccc(-c2coc3cc(O)cc(O)c3c2=O)cc1 [Biochanin A],-0.0507,0.0228
CC(=O)O[C@H]1[C@H](OCCc2ccc(O)c(O)c2)O[C@H](CO)[C@@H](OC(=O)/C=C/c2ccc(O)c(O)c2)[C@@H]1O[C@@H]1O[C@@H](C)[C@H](O)[C@@H](O)[C@H]1O [2-Acetylacteoside],-0.00932,-0.164
O=C(/C=C/c1ccc(O)c(O)c1)OC[C@H]1O[C@@H](OCCc2ccc(O)c(O)c2)[C@H](O)[C@@H](O)[C@@H]1O [Calceolarioside B],-0.0242,0.193
CC(C)=CCC[C@](C)(O[C@@H]1O[C@H](CO[C@@H]2O[C@H](CO)[C@@H](O)[C@H](O)[C@H]2O)[C@@H](O)[C@H](O)[C@H]1O)[C@H]1CC[C@]2(C)[C@@H]1[C@H](O)C[C@@H]1[C@@]3(C)CC[C@H](O[C@@H]4O[C@H](CO)[C@@H](O)[C@H](O)[C@H]4O[C@@H]4O[C@H](CO)[C@@H](O)[C@H](O)[C@H]4O)C(C)(C)[C@@H]3CC[C@]12C [Ginsenoside Rb1],0.0709,0.217
COc1ccc(C(C)=O)c(O)c1 [Paeonol],0.076,0.17
COc1cc(O)c2c(=O)c(-c3ccc(O)cc3)coc2c1 [Prunusetin],-0.0809,-0.16
COc1ccc([C@@H]2CC(=O)c3c(O)cc(O[C@@H]4O[C@H](CO[C@@H]5O[C@@H](C)[C@H](O)[C@@H](O)[C@H]5O)[C@@H](O)[C@H](O)[C@H]4O)cc3O2)cc1O [Hesperidin],0.196,0.258
CC1CCC(C(C)C)C(O)C1 (stereo not given) [Menthol],0.0621,-0.0345
COc1cc(C2Oc3ccc(C4Oc5cc(O)cc(O)c5C(=O)C4O)cc3OC2CO)ccc1O (stereo not given) [Iso-Silybin],-0.138,-0.241
NC(=O)NC1NC(=O)NC1=O (stereo not given) [Allantoin],0.029,0.00746
C=C1C[C@@]23CC[C@H]4[C@@](C)(CCC[C@@]4(C)C(=O)O[C@@H]4O[C@H](CO)[C@@H](O)[C@H](O)[C@H]4O)[C@@H]2CC[C@]1(O[C@@H]1O[C@H](CO)[C@@H](O)[C@H](O)[C@H]1O[C@@H]1O[C@H](CO)[C@@H](O)[C@H](O)[C@H]1O)C3 [Stevioside],0.149,0.296
O=c1c(-c2ccc(O)cc2)coc2cc(O)ccc12 [Daidzein],-0.0789,-0.15
OCC1=C[C@@H](O)[C@]2(O[C@@H]3O[C@H](CO)[C@@H](O)[C@H](O)[C@H]3O[C@@H]3O[C@H](CO)[C@@H](O)[C@H](O)[C@H]3O)C=CO[C@@H](O[C@@H]3O[C@H](CO)[C@@H](O)[C@H](O)[C@H]3O)[C@H]12 [Rehmannioside D],-0.165,-0.0162
COC(=O)C1=CO[C@@H](O[C@@H]2O[C@H](CO)[C@@H](O)[C@H](O)[C@H]2O)[C@H]2[C@@H]1C(=O)C[C@@H]2C [Verbenalin],0.0793,0.178
O=C(O)/C=C/c1ccccc1 [Cinnamic Acid],-0.0918,0.0721
C=C1CCC[C@]2(C)C[C@]3(O)OC(=O)C(C)=C3C[C@@H]12 [Atractylenolide Iii],0.00444,0.0542
O=C1c2ccccc2C(=O)c2c1cc(O)c(CO)c2O [Lucidin],0.134,0.258
Oc1cc(O)c2c(c1)OC(c1ccc(O)c(O)c1)C(OC1(c3ccc(O)c(O)c3)Oc3cc(O)cc(O)c3C(O)C1O)C2 (stereo not given) [Procyanidins],0.0386,0.123
O=C1c2ccccc2C(=O)c2c(O)c(O)cc(O)c21 [Purpurin],-0.0313,0.0725
COc1cc(CNC(=O)CCCC/C=C/C(C)C)ccc1O [Capsaicin],-0.0748,-0.0984
C[C@@H]1O[C@@H](O[C@@H]2[C@H](O)[C@@H](O)[C@H](O[C@H]3CC[C@@]4(C)C(CC[C@]5(C)C4C=C[C@]46OC[C@@]7(CCC(C)(C)CC74)[C@@H](O)C[C@]65C)C3(C)C)O[C@@H]2CO[C@@H]2O[C@H](CO)[C@@H](O)[C@H](O)[C@H]2O)[C@H](O)[C@H](O)[C@H]1O (stereo not given in full) [Saikosaponin c],-0.0431,-0.104

SMILES,NHEJ repair efficiency (log10) [1],HR repair efficiency (log10) [2]
CC(=O)CCc1ccc(O)cc1 [Raspberry Ketone],-0.163,-0.0897
O=C1C[C@@H](c2ccc(O[C@@H]3O[C@H](CO)[C@@H](O)[C@H](O)[C@H]3O)cc2)Oc2cc(O)ccc21 [Liquiritin],-0.084,-0.0906
C[C@@H]1O[C@@H](O[C@H]2[C@H](O[C@H]3CC[C@@]4(C)[C@@H](CC[C@]5(C)[C@@H]4CC=C4[C@@H]6CC(C)(C)CC[C@]6(C(=O)O[C@@H]6O[C@H](CO[C@@H]7O[C@H](CO)[C@@H](O)[C@H](O)[C@H]7O)[C@@H](O)[C@H](O)[C@H]6O)CC[C@]45C)[C@]3(C)CO)OC[C@H](O)[C@@H]2O)[C@H](O)[C@H](O[C@@H]2O[C@H](CO)[C@@H](O)[C@H](O)[C@H]2O)[C@H]1O [Macranthoidin A],-0.155,0.0324
COc1c2occc2cc2ccc(=O)oc12 [Xanthotoxin],-0.261,-0.0664
C=C1CC[C@H]2C(=C)CC[C@H]3C(=C)C(=O)O[C@@H]3[C@@H]12 [Dehydrocostus Lactone],-0.02,0.03
CC(CCC(OC1OC(CO)C(O)C(O)C1OC1OC(CO)C(O)C(O)C1O)C(C)(C)O)C1CCC2(C)C3CC=C4C(CCC(OC5OC(COC6OC(CO)C(O)C(O)C6O)C(O)C(O)C5O)C4(C)C)C3(C)C(O)CC12C (stereo not given) [Mogroside IV],0.0766,0.171
CC(=O)O[C@H]1CC(=O)OC(C)(C)[C@@H]2CC(=O)[C@]3(C)[C@H](CC[C@@]4(C)[C@@H](c5ccoc5)OC(=O)[C@H]5O[C@]543)[C@@]12C [Nomilin],-0.276,-0.226
CC(C)=CCc1c(-c2ccc(O)cc2O)oc2c([C@H]3C=C(C)C[C@@H](c4ccc(O)cc4O)[C@@H]3C(=O)c3ccc(O)cc3O)c(O)cc(O)c2c1=O [Kuwanon G],0.0109,0.129
COc1ccccc1 [Anisole],0.105,0.043
NCCCC(=O)O [γ-Aminobutyric Acid],-0.0944,0.0562
COc1cc(O)c2c(=O)c(O[C@@H]3O[C@H](CO)[C@@H](O)[C@H](O)[C@H]3O)c(-c3ccc(O[C@@H]4O[C@H](CO)[C@@H](O)[C@H](O)[C@H]4O)cc3)oc2c1 [Complanatoside],-0.0413,-0.0658
COc1c(O[C@@H]2O[C@H](C(=O)O)[C@@H](O)[C@H](O)[C@H]2O)cc(O)c2c(=O)cc(-c3ccccc3)oc12 [Wogonoside],-0.0783,-0.00302
C[C@H]1[C@H](C)CC[C@]2(C(=O)O)CC[C@]3(C)C(=CC[C@@H]4[C@@]5(C)C[C@@H](O)[C@H](O)[C@@](C)(CO)[C@@H]5[C@H](O)C[C@]43C)[C@H]12 [Madecassic acid],0.0926,0.143
C[N+](C)(C)CC(=O)O [Betaine],-0.243,-0.337
C[C@@H]1O[C@@H](O[C@H]2[C@H](Oc3cc(O)c(C(=O)CCc4ccc(O)cc4)c(O)c3)O[C@H](CO)[C@@H](O)[C@@H]2O)[C@H](O)[C@H](O)[C@H]1O,-0.0363,-0.0118
CO[C@H]1O[C@@H]2O[C@@]3(C)CC[C@H]4[C@H](C)CC[C@@H]([C@H]1C)[C@@]24OO3 [Artemether],0.125,0.186
C=C1[C@H]2CC[C@]3([C@@H]1O)[C@H]1C[C@@H]4C5(C)CCCC4([C@@H]1N(CC)C5)[C@@H]3[C@H]2O [Denudatine],-0.089,0.0616
Oc1ccc2c(c1)OCO2 [Sesamol],0.111,0.234
CC1(C)[C@@H](O[C@H]2O[C@H](C(=O)O)[C@@H](O)[C@H](O)[C@H]2O[C@@H]2O[C@H](C(=O)O)[C@@H](O)[C@H](O)[C@H]2O)CC[C@]2(C)[C@H]3C(=O)C=C4[C@@H]5C[C@@](C)(C(=O)O)CC[C@]5(C)CC[C@@]4(C)[C@]3(C)CC[C@@H]12 [Monoammonium Glycyrrhizinate],0.137,-0.00605
C[C@]1(O)C[C@@H](O)[C@]2(O)C=CO[C@@H](O[C@H]3O[C@H](CO)[C@@H](O)[C@H](O)[C@H]3O)[C@@H]21 [Harpagide],0.0851,-0.126
C/C=C(\C)C(=O)OC1c2c(ccc3ccc(=O)oc23)OC(C)(C)C1OC(=O)/C(C)=C/C (stereo not given) [Praeruptorin B],-0.0992,0.0577
C=C1C(=O)O[C@@H]2/C=C(\C)CC/C=C(\C)CC[C@@H]12 [Costunolide],-0.04,0.07
CC(C)=CCc1cc2c(cc1O)O[C@H](c1ccc(O)cc1)CC2=O [Bavachin],0.0703,0.0642
O=c1ccc2ccc(O)c(O)c2o1 [Daphnetin],0.0636,0.146
C[C@@H]1O[C@@H](Oc2c(-c3ccc(O)c(O)c3)oc3cc(O)cc(O)c3c2=O)[C@H](O)[C@H](O)[C@H]1O [Quercitrin],-0.0507,0.0282
